# HT1080NT lethal = kills 2HG-producing HT-1080-NT fibrosarcoma cells. HT-1080-NT fibrosarcoma viability, CellTiter-Glo ATP luminescence, 48 h. Potency, µM (doses to about 46.1 µM), for inactives: at the highest dose activity, negative = less viability, most hits filed as cytotoxic. 360,000 compounds, 1.6% hits. AID 686970;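 also: NT is the 2HG producing partner of a matched IDH1 knockdown line; 0% = DMSO-treated cells and -100% = media-only wells without cells; nearly all actives have a fitted effect of over 55% in size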
#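 HT-1080-NT fibrosarcoma cells (2HG-overproducing), 750 cells/well in RPMI with 5% FBS, dosed after 2 h and incubated 48 h at 37C. CellTiter-Glo luminescence normalized to DMSO and no-cell wells; concentration-response curves fitted and classed.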
# TDP1 cell CPT = growth inhibition of DT40 Tdp1-/-;hTDP1 cells with camptothecin (screen for TDP1 inhibitors) | chicken DT40 Tdp1-/-;hTDP1 cells + 20 nM CPT, ATP luminescence, 48 h | 420,000 compounds, 12% hits | Potency, µM (titrated, usually from 46.2 µM), inactives show top-dose activity change, negative = growth inhibition, hits mostly inhibitors; also: nearly all actives have a fitted effect of over 55% in size
#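 Chicken DT40 Tdp1-/- cells stably complemented with human TDP1 were seeded at 400 cells/well in medium containing 20 nM camptothecin, exposed to pin-transferred compounds, and grown at 37 °C for at least 48 hr. Viability was read as ATP luminescence.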
# KB-3-1 tox = kills parental KB-3-1 adenocarcinoma cells | 400,000 compounds, 1.4% hits | Potency, µM (doses to about 46.1 µM), most hits filed as cytotoxic | KB-3-1 viability, CellTiter-Glo ATP luminescence, 72 h; also: nearly all actives have a fitted effect of over 60% in size
#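 Using CellTiter-Glo luminescence, growth of non-resistant KB-3-1 adenocarcinoma cells is assessed 72 h after pin-tool compound addition at 37 °C. Normalized responses across the concentration series yield fitted curves.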
# HT1080 IDH1KD tx = kills HT-1080 cells with IDH1 knockdown. HT-1080 IDH1 knockdown viability, ATP luminescence, 48 h. Potency, µM (titrated, usually from 46.1 µM), without a hit: top-dose activity, negative = toxicity, hits mostly cytotoxic. 360,000 compounds, 2% hits. AID 686971;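 also: 0% = DMSO wells and -100% = cell-free medium wells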
#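 Luminescent ATP read-out (CellTiter-Glo, 10 min at room temperature) after 48 h compound exposure at 37 °C gave viability of IDH1-knockdown HT-1080 cells. Activity was normalised to DMSO and cell-free wells, then fitted as concentration-response curves.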
# DT40 TDP1 no CPT = qHTS for Inhibitors of human tyrosyl-DNA phosphodiesterase 1 (TDP1): qHTS in cells in absence of CPT; DT40 Tdp1-/- hTDP1 cells, no CPT, ATP luminescence, 48 h; Potency, µM (doses to about 46.2 µM), for the others: top-dose activity change, negative = growth inhibition, actives largely listed as inhibitors; 420,000 compounds, 15% hits; also: nearly all actives have a fitted effect of over 55% in size
#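 Chicken DT40 Tdp1-/- cells stably complemented with human TDP1 were seeded at 400 cells/well with DMSO in place of 20 nM camptothecin. After compound pinning, cells grew at least 48 hr at 37 °C; viability read by CellTiter-Glo luminescence.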
# KB-V1 MDR tox = KB-V1 MDR subline cytotoxicity. Potency, µM (doses to about 46.1 µM), most hits filed as cytotoxic. KB-V1 MDR cells viability, CellTiter-Glo, 72 h. AID 1347076. 400,000 compounds, 3.4% hits; also: nearly all actives have a fitted effect of over 60% in size
#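 Cytotoxicity toward P-gp-expressing KB-V1 cells was determined as loss of CellTiter-Glo luminescence after 72 h at 37 degrees C. Compounds were tested in quantitative HTS format across a concentration range, with curves fitted to normalized data.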
# The depositor's hits bear a star; i = inactive; ? = inconclusive; nt = no result shown; [ ] = dose if it differs, or a comment. Most compounds without a hit are left out; they make up all but 19% or so of the library. Calls follow the shape of the dose curve; as a rule, active = well fitted curve in the direction sought with a large enough effect; inconclusive = small, poorly fitted or top-dose-only effect, or another doubt; inactive = no such curve, though single readings can be large; an effect the other way counts as inactive or inconclusive. Unless noted, % is scaled to controls: 0 for no effect and ±100 for the full control effect; potency is read from the fitted curve at half-maximal effect.
SMILES,HT1080NT lethal,TDP1 cell CPT,KB-3-1 tox,HT1080 IDH1KD tx,DT40 TDP1 no CPT,KB-V1 MDR tox
COc1ccc(/C=C2\SC(=S)N(CCCC(=O)Nc3ccccn3)C2=O)cc1OC,1%,?,i,-4%,29µM*,?
Cc1c(Cl)cccc1NC(=S)N=Nc1c(O)n(CN2CCOCC2)c2ccccc12,-13%,5.8µM*,?,?,1.5µM*,i
Cc1cccc(-c2nc(SCc3cc(=O)c4c(C)cc(C)cc4[nH]3)n[nH]2)c1,nt,?,i,nt,?,i
O=S(=O)(O)CC(S)CS (configuration not stated),nt,8.4µM*,nt,nt,4.7µM*,nt
O=C(NC(=O)c1c(Cl)cccc1Cl)Nc1ccc(Oc2cccnc2)nc1,-20%,0%,i,-18%,?,i
CCOC(=O)C(C)n1cnc2c(cnn2-c2ccc(Cl)cc2)c1=O (configuration not stated),0%,?,i,-3%,16µM*,i
Cc1ccc(S(=O)(=O)N(CCCO)Cc2cc3c(C)ccc(C)c3[nH]c2=O)cc1,-3%,?,i,-3%,?,i
COc1ccc(/C=C2\CCc3ccccc3C2=O)cc1CN1CCOCC1,?,?,i,?,?,?
CC(C)(C)OC(=O)NCCCCCNC(=O)c1nc[nH]c1C(=O)NCCCCCNC(=O)OC(C)(C)C,-25%,12µM*,?,-14%,10µM*,?
COc1cc(CNc2ccc(N3CCN(C(C)=O)CC3)cc2)ccc1OCc1ccc(F)cc1,23µM*,?,i,?,16µM*,i
CCC1CN(C(=O)Nc2ccc(Br)cc2F)c2ccccc2S1 (configuration not stated),nt,-19%,i,nt,?,i
Nc1nonc1-c1nc2ccccc2n1CC(=O)Nc1ccccc1,?,6.5µM*,?,?,?,?
Cc1cn2c(=O)c(S(=O)(=O)NC(C)c3ccccc3)c(C)nc2s1 (configuration not stated),nt,-6%,i,nt,5%,i
CSc1ccccc1C(=O)Nc1ccccc1C(=O)NC(C)C,-1%,23µM*,i,-14%,?,i
Cc1nc(N2CCN(C)CC2)c2cc(-c3ccccc3)sc2n1,?,-3%,i,-1%,-27%,i
c1ccc2c(CCNc3ncnc4nc[nH]c34)c[nH]c2c1,-25%,6.5µM*,?,?,12µM*,i
CN(C)CCCNc1nc2cc(-c3ccccc3CO)sc2c(=O)n1C,25%,-16%,i,29%,-2%,i
COc1ccc(C2c3c(n(C)c4ccccc34)C(=O)N2CC(=O)Nc2ccc(C)cc2Cl)cc1 (configuration not stated),nt,?,i,nt,?,i
O=[N+]([O-])c1ccc(C=NNC(=S)Nc2ccc(F)cc2)cc1,-11%,1.5µM*,i,-13%,2.9µM*,i
Cc1ccc(NC(=O)Nc2nc3ccc(S(C)(=O)=O)cc3s2)cc1,1%,3%,i,-4%,-5%,i
Cc1c(OCC(=O)C(C)(C)C)ccc2c(-c3ccccc3)cc(=O)oc12,3%,?,i,-6%,16µM*,i

# Compound activity: PubChem, National Center for Advancing Translational Sciences (NCATS)
